The results in this text go back to PubChem BioAssay (EPA / NIEHS).

Molecules are shown by their SMILES. Where “and” joins values, the source holds several entries; their conditions need not be identical. Equal entries are not always repeated. Records with an inconclusive call do not appear. Calls of active or inactive are those of the source. How the source made its calls, unless noted: active means hit-call score of the fitted dose curve at least 0.9, where 1 is the maximum; inactive means score below 0.9.

As usually defined, the AC50 is the concentration at which the activity in the assay is half-maximal.

The first test can be described thus: CCTE_Shafer_MEA_dev_LDH: CCTE's Lactate Dehydrogenase Assay for Cytotoxicity in the Neural Network Formation Assay, Shafer Lab (AID 2284068; active means hit-call score of the fitted dose curve at least 0.9, where 1 is the maximum;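 further: exposure for twelve days from plating with re-dosing on DIV 5 and 9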). Summed up: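 Cytotoxicity companion to network-formation recordings: rat cortical neurons received compound over 12 days of development, re-dosed at DIV 5 and 9 feeds. Viability was inferred from LDH enzyme activity relative to DMSO.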
On to `CC[C@H](C)C(=O)O[C@H]1CCC=C2C=C[C@H](C)[C@H](CC[C@@H]3C[C@@H](O)CC(=O)O3)[C@H]21`, for which the half-maximal activity concentration (AC50) is 0.215 µM (active).

With `C[C@@H]1C[C@H]2[C@@H]3CCC4=CC(=O)C=C[C@]4(C)[C@@]3(F)[C@@H](O)C[C@]2(C)[C@@]1(O)C(=O)CO`, the outcome was inactive.

For `[Cl-].[Cl-].[NH2-].[NH2-].[Pt+4]`, the half-maximal activity concentration (AC50) was 81 µM (active).

The nature of a further test: CCTE_Shafer_MEA_dev_mutual_information_norm: CCTE's Neural Network Formation Assay for Mutual Information Normalization, Shafer Lab (AID 2284091).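 On AC50: mutual information between electrodes summarised as area under curve across four recording days; potency is for a decrease in mutual information relative to DMSO.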 Summed up: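 Developing rat cortical networks on 16-electrode MEA wells are treated throughout formation (DIV 0–12). Shared electrode information is recorded four times, converted to area-under-curve, and fitted for decreases against DMSO vehicle.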
Take `CC[C@H](C)C(=O)O[C@H]1CCC=C2C=C[C@H](C)[C@H](CC[C@@H]3C[C@@H](O)CC(=O)O3)[C@H]21`: the concentration at half-maximal activity (AC50) was 353 nM (active) and 881 nM (active).

As for `C[C@@H]1C[C@H]2[C@@H]3CCC4=CC(=O)C=C[C@]4(C)[C@@]3(F)[C@@H](O)C[C@]2(C)[C@@]1(O)C(=O)CO`, the result was inactive.

Regarding `[Cl-].[Cl-].[NH2-].[NH2-].[Pt+4]`, the compound was called inactive.
